Source: PubChem (several laboratories)
The list is not random: actives were taken first. Their share in the collection is about 4%.
FAS-TE inh: blocks the thioesterase domain of human fatty acid synthase | actives 0.67% (n = 360,000) | AID 602261 | inhibition, % at 15 µM | recombinant FAS-TE, OMFH fluorogenic substrate, fluorescence endpoint;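 active = compounds whose normalised, plate-corrected inhibition of enzyme fluorescence in the single-dose primary screen is 50% or more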;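 note: 0% = DMSO with enzyme and 100% = substrate without enzyme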
ADAM10 inh: inhibits human ADAM10; recombinant ADAM10, EDANS/DABCYL FRET peptide cleavage, 3 h; inhibition, % at 7 µM; actives 0.62% (n = 370,000); AID 720582;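 active = inhibition above a per-campaign cutoff equal to the mean of compounds falling between control-based bounds plus 3 SD, cut at about 20% in these data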;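 note: 0% = DMSO wells while the 100% control is not disclosed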
NR3A LBD binder: modulates the human NR3A ligand-binding domain | NR3A LBD differential scanning fluorimetry, Tm shift; 0% = protein alone, 100% = glycine-bound protein | Tm shift relative to glycine control, % at 25 µM | actives 2.5% (n = 340,000) | AID 1259313;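 active = melting temperature shift of at least 10% of the positive control shift, at one fixed dose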
ADAM17 inh: inhibits human ADAM17; P78536; recombinant ADAM17, EDANS/DABCYL FRET peptide cleavage; inhibition, % at 6.95 µM; actives 0.83% (n = 370,000); AID 720648;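 active = inhibition above the mean of compounds lying between control limits plus 3 SD, set per campaign, cut at about 8.5% in these data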;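 note: 0% = DMSO-only wells as the low control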
Target sequence (P78536 215-824 limits assumed): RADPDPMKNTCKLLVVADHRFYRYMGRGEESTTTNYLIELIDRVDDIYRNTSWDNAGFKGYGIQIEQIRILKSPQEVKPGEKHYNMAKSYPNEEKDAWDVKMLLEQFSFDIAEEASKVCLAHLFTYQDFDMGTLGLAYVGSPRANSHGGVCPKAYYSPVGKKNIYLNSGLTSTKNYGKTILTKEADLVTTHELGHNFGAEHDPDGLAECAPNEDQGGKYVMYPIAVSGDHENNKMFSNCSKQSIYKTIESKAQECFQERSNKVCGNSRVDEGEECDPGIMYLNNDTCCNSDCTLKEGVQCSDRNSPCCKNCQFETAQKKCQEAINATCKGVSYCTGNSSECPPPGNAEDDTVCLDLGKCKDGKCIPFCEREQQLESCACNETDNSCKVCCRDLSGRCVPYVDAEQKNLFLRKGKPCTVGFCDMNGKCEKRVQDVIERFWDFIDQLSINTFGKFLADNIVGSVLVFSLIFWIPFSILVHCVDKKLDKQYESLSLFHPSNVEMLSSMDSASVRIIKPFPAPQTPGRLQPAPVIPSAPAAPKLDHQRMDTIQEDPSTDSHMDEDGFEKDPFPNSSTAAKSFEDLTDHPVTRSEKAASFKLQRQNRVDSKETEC
aDG glyco act: increases alpha dystroglycan glycosylation. AID 624168. actives 0.22% (n = 360,000). Pro5-aDG cells, alpha-DG glycosylation AlphaScreen (IIH6); 0% Pro5, 100% B10-LARGE cell signal. activation, % at 10 µM;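 active = activation of at least 8% versus controls, or a plate z-score of at least 8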;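 note: Pro5 are CHO cells carrying HIG-tagged alpha-DG that lacks glycosylation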
ADAM10 confirm: human ADAM10 inhibition, confirmation; ADAM10 QFRET peptide cleavage, EDANS fluorescence; shares compounds with ADAM10 inh; inhibition, % at 6.95 µM; actives 1% (n = 2,100);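 active = inhibition above about 20% chosen separately for each screening run, limit read from the data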;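 note: 0% = DMSO wells and 100% = marimastat wells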
ADAM17 counter: inhibits human ADAM17 in ADAM10 exosite counter-screen | shares compounds with ADAM10 inh | ADAM17 QFRET peptide cleavage, EDANS fluorescence | inhibition, % at 6.95 µM | actives 0.5% (n = 2,100) | AID 743214;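 active = mean triplicate inhibition above the solvent-only control wells' mean plus 3 SD, cut at about 12% in these data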;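 note: 0% = DMSO wells and 100% = marimastat wells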
ADAM10 counter: counter-screen for ADAM17 exosite inhibitors: inhibitors of human ADAM10 | shares compounds with ADAM17 inh | recombinant ADAM10, EDANS/DABCYL FRET peptide cleavage, 3 h | inhibition, % at 6.95 µM | actives 47% (n = 2,900) | AID 743256;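 active = mean inhibition over the triplicate runs exceeds the activity threshold set in the earlier primary screen, cut at about 20% in these data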;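 note: 0% = DMSO wells and 100% = marimastat wells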
ADAM17 confirm: confirmation of inhibitors of human ADAM17 | recombinant ADAM17, EDANS/DABCYL QFRET peptide cleavage | shares compounds with ADAM17 inh | inhibition, % at 6.95 µM | actives 65% (n = 2,900);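 active = mean inhibition across replicates above the hit cutoff set in the primary screen, cut at about 8.5% in these data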;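 note: 0% = DMSO wells and 100% = marimastat wells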
Numbers without * were called inactive; / = not tested or not shown.

SMILES	FAS-TE inh	ADAM10 inh	NR3A LBD binder	ADAM17 inh	aDG glyco act	ADAM10 confirm	ADAM17 counter	ADAM10 counter	ADAM17 confirm
CCOC(=O)c1c(CSc2ccc(C)cc2)oc2ccc(O)cc12	25	30*	5	13*	0	12	4	46*	19*
COC(=O)CSc1nc2ccc(NC(=O)CSc3nnnn3Cc3ccccc3)cc2s1	-9	-13	-6	0	0	/	/	/	/
Cc1cc(C(=O)NNC(=S)NCc2ccco2)n(C)n1	-7	-10	0	1	0	/	/	/	/
C=C[C@H]1C(C(=O)OCC)=CC[C@@H](c2ccccc2)N1S(=O)(=O)c1ccc(C)cc1	23	28*	/	13*	0	4	1	16	7
CN(Cc1ccccc1)C1CC(=O)N(c2ccc(C(=O)O)cc2)C1=O (stereo not given)	-4	-1	0	-4	0	/	/	/	/
O=C(CSc1nnc(-c2ccc(Cl)cc2)n1-c1ccccc1)NN=Cc1c[nH]c2ccccc12	/	29*	/	16*	/	8	2	42*	18*
O=C(COC(=O)C12CC3CC(CC(C3)C1)C2)Nc1ccc(OC(F)F)cc1	32	27*	8	15*	0	4	1	24*	12*
FC(F)(F)c1cc(CCN2C(=S)NC[C@@H]2Cc2ccccc2)cc(C(F)(F)F)c1	-27	27*	13*	8	0	12	4	/	/
CCOC(=O)c1c(CSc2ccccc2)oc2ccc(O)cc12	38	29*	-2	11*	0	6	2	42*	16*
O=S(=O)(c1ccc2c(c1)OCCO2)N1CCN(S(=O)(=O)c2ccccn2)CC1	-8	-6	2	-3	0	/	/	/	/
Cc1csc(NC(=O)c2cc3c(s2)CCCC3)n1	0	9	2	2	0	/	/	/	/
Clc1ccccc1C1CC(c2ccccc2)Nc2ncnn21 (stereo not given)	5	92*	-1	-3	0	2	-1	/	/
COc1cc(/C=N/NC(=O)/C(=C\c2ccc([N+](=O)[O-])cc2)NC(=O)c2ccccc2)cc(OC)c1O	50	12	-2	7	0	/	/	/	/
O=C1/C(=C\c2cc(Cl)c(O)c(Cl)c2)SC(=S)N1Cc1ccccc1	-133	1	-3	-2	0	/	/	/	/
N=c1c2c(ncn1Cc1ccco1)Oc1ccc3ccccc3c1C2c1ccccc1 (stereo not given)	44	20*	-2	11*	1	7	2	19	12*
O=C(Nc1ccc(N2CCCC2)c(S(=O)(=O)Nc2cccc(C(F)(F)F)c2)c1)c1cccs1	32	28*	30*	15*	0	15	5	42*	24*
COC(=O)[C@]12C[C@H](CC(=O)NCC3CCCCC3)C(=O)N(CCC3=CCCCC3)C1=C[C@H](COCc1ccccc1)O[C@@H]2C	/	-2	/	-3	/	/	/	/	/
Clc1ccc(Nc2nc3cccnc3s2)cc1	4	3	4	-1	0	/	/	/	/
Cc1ccc(S(=O)(=O)c2cc3c(=O)n4cccc(C)c4nc3n(C3CCCCC3)c2=N)cc1	7	/	-1	/	0	/	/	/	/
CC1(C)CNC(=S)N1Cc1ccccc1	-8	-7	/	-6	0	/	/	/	/
O=C(NC(c1ccccc1)c1c(O)ccc2ccccc12)c1ccccc1Cl (stereo not given)	12	21*	11*	10*	0	9	3	14	8.7*
COc1ccc(-c2nnc(SCC(=O)Nc3ccc(Oc4ccccc4)cc3)n2Cc2ccco2)cc1	/	6	/	1	/	/	/	/	/
O=C1c2ccccc2C(=O)N1CCCCN(C(=O)c1cccc([N+](=O)[O-])c1)c1ccc(Cl)cc1	34	26*	2	10*	0	5	2	30*	14*
COc1ccc(-c2n[nH]c(C)c2-c2cnn(-c3ccccc3)c2)c(O)c1C	23	32*	24*	15*	0	12	5	27*	16*
COCCN1C(=O)CCC1(C)c1nnnn1-c1c(C)cccc1C (stereo not given)	-8	-18	/	-6	0	/	/	/	/
SMILES	FAS-TE inh	ADAM10 inh	NR3A LBD binder	ADAM17 inh	aDG glyco act	ADAM10 confirm	ADAM17 counter	ADAM10 counter	ADAM17 confirm
N#C/C(=N\Nc1ccc(S(=O)(=O)N2CCCCCC2)cc1)C(N)=S	0	9	7	4	-1	/	/	/	/
Cc1ccc(NC(=O)c2cc(NC(=O)/C=C\C(=O)O)ccc2N2CCCCC2)cc1	8	24*	-2	19*	0	9	2	-10	1
N#CCCn1nc(-c2ccc([N+](=O)[O-])cc2)cc1Nc1ccccc1NC(=O)C(F)(F)F	5	36*	-4	20*	0	0	0	16	9.5*
O=C1[C@@H]2CSCCS(=O)(=O)N2C(=O)N1C1CCCCC1	/	-4	/	-1	/	/	/	/	/
O=C(OCCOc1cccc(Cl)c1)C1CCN(S(=O)(=O)c2ccccc2)CC1	35	21*	1	8.6*	0	6	2	21*	11*
CCOC(=O)C1CCCN(C(=O)c2cccc(S(=O)(=O)N(Cc3ccccc3)c3ccccc3OC)c2)C1 (stereo not given)	30	30*	1	14*	0	4	1	25*	12*
O=C(Nc1ccc2c(c1)OCCO2)C(c1ccnc2ccccc12)N1CCC(Cc2ccccc2)CC1 (stereo not given)	35	37*	/	19*	0	14	4	13	10*
N#Cc1c(-c2ccccc2)c(-c2ccccc2)n(Cc2ccco2)c1NC(=O)c1cccs1	40	20*	-4	7	0	21*	7	/	/
